Consider 39 sequences from paper PMC10812921, “Transcriptional Coactivator BOB1 (OBF1, OCA-B) Modulates the Specificity of DNA Recognition by the POU-Domain Factors OCT1 and OCT2 in a Monomeric Configuration”.

The first assay addresses T1, POU2 (OCT2 POU domain) (human, UniProt P09086 175-386).
T1 sequence: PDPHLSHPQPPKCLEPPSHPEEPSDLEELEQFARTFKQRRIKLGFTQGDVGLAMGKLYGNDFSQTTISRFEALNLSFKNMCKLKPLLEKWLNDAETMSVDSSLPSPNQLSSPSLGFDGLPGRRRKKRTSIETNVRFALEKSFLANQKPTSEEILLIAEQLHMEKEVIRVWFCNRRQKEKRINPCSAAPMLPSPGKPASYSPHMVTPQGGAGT
The experiment in a line: EMSA-SELEX-seq; no BOB1; 20 mM Tris-HCl pH 7.6, 140 mM NaCl, 10% glycerol, 0.5 mM EDTA, 0.05% Triton X-100, 0.1 mg/mL BSA, 0.1 mg/mL poly(dI-dC), 5 mM DTT, room temperature, 20 min; high values mean tight binding. The note with it: protein: recombinant; dsDNA, one strand shown. Put shortly: (§1)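 Binding preference is reported as the percentage of sequenced 8-mers that match a motif pattern. Tagged POU-domain proteins were made in E. coli BL21, purified under denaturing conditions and renatured. A 30 ng portion was combined with 300 ng of a PCR-amplified double-stranded random 35-nt library, with or without 28 ng coactivator protein, in 20 μL Tris–HCl pH 7.6 binding buffer for 20 min at RT. Complex bands were excised from native 6% PAGE, eluted and PCR-amplified over four rounds before Illumina sequencing.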
For orientation: Mobility shift assays separate free from complexed probe on a gel.
With ACTAGAAG, the binding signal was 0.0316 % of ANNNNAAN 8-mers.
Still for that read-out and setting: next, AATTGAAC: 0.0575 % of ANNNNAAN 8-mers; AAAACAAG: 0.0432 % of ANNNNAAN 8-mers; AAACAAAC: 0.0506 % of ANNNNAAN 8-mers.
The same measure, in the same setting: next, ATCACAAC: 0.0242 % of ANNNNAAN 8-mers.
On to AACAAAAT, for which the binding signal was 0.0926 % of ANNNNAAN 8-mers.
Same read-out and setting: next, ACAAGAAT: 0.0518 % of ANNNNAAN 8-mers; AGAGAAAA: 0.065 % of ANNNNAAN 8-mers; AGCGCAAT: 0.0368 % of ANNNNAAN 8-mers.
On the same count and under the same terms, next, ACATAAAC: 0.106 % of ANNNNAAN 8-mers; ACCAAAAT: 0.0397 % of ANNNNAAN 8-mers.
AGTTGAAG: the binding signal was 0.0316 % of ANNNNAAN 8-mers.
Same read-out and setting: next, AGCGGAAA: 0.0472 % of ANNNNAAN 8-mers; AGAGCAAT: 0.0443 % of ANNNNAAN 8-mers.
Same read-out and setting: next, ATATTAAT: 0.558 % of ANNNNAAN 8-mers.
As for AAGTCAAT, the binding signal was 0.0731 % of ANNNNAAN 8-mers.
ATGCCAAG: the binding signal was 0.0357 % of ANNNNAAN 8-mers.
With AGCAAAAC, the binding signal is 0.0449 % of ANNNNAAN 8-mers.
On the same count and under the same terms, next, ATATAAAA: 0.102 % of ANNNNAAN 8-mers.
On the same count and under the same terms, next, ACTATAAC: 0.0196 % of ANNNNAAN 8-mers; ATGTAAAG: 0.393 % of ANNNNAAN 8-mers.
The same measure, in the same setting: next, ATGCAAAA: 1.17 % of ANNNNAAN 8-mers; AGGAGAAC: 0.0363 % of ANNNNAAN 8-mers.
For AGCTAAAC, the binding signal is 0.0236 % of ANNNNAAN 8-mers.
Still for that read-out and setting: next, ACGACAAG: 0.023 % of ANNNNAAN 8-mers; AGGGTAAA: 0.0857 % of ANNNNAAN 8-mers; AATCTAAT: 0.143 % of ANNNNAAN 8-mers.
Same read-out and setting: next, ATAGGAAG: 0.0696 % of ANNNNAAN 8-mers.
The same measure, in the same setting: next, ACTTGAAG: 0.0236 % of ANNNNAAN 8-mers; ACCAGAAT: 0.0437 % of ANNNNAAN 8-mers; AGAGCAAG: 0.0213 % of ANNNNAAN 8-mers.
For ATTCAAAT, the binding signal is 1.29 % of ANNNNAAN 8-mers.
Same read-out and setting: next, ACCACAAT: 0.0178 % of ANNNNAAN 8-mers; AGTGTAAA: 0.0667 % of ANNNNAAN 8-mers.
Still for that read-out and setting: next, AGCTCAAG: 0.0173 % of ANNNNAAN 8-mers.
Still for that read-out and setting: next, ACGCGAAT: 0.0512 % of ANNNNAAN 8-mers; ATGCGAAA: 0.0926 % of ANNNNAAN 8-mers; AGAAAAAT: 0.0886 % of ANNNNAAN 8-mers.
Regarding ATATTAAA, the binding signal is 0.365 % of ANNNNAAN 8-mers.

The next assay has as its target POU1 (OCT1 POU domain);BOB1 (OBF1, OCA-B) (human;human, UniProt P14859;Q16633 260-458;1-256, |). Put plainly: EMSA-SELEX-seq; with BOB1 (ternary complex band); 20 mM Tris-HCl pH 7.6, 140 mM NaCl, 10% glycerol, 0.5 mM EDTA, 0.05% Triton X-100, 0.1 mg/mL BSA, 0.1 mg/mL poly(dI-dC), 5 mM DTT, room temperature, 20 min; high values mean tight binding. As to conditions: protein: recombinant;recombinant; copies: 1;1; dsDNA, one strand shown. Put shortly: as §1
Regarding ACTAGAAG, the binding signal is 0.03 % of ANNNNAAN 8-mers.
Same read-out and setting: next, AATTGAAC: 0.0386 % of ANNNNAAN 8-mers.
Still for that read-out and setting: next, AAAACAAG: 0.087 % of ANNNNAAN 8-mers.
Same read-out and setting: next, AAACAAAC: 0.109 % of ANNNNAAN 8-mers; ATCACAAC: 0.0222 % of ANNNNAAN 8-mers; AACAAAAT: 0.14 % of ANNNNAAN 8-mers.
For ACAAGAAT, the binding signal was 0.0437 % of ANNNNAAN 8-mers.
As to AGAGAAAA, the binding signal is 0.0574 % of ANNNNAAN 8-mers.
Turning to AGCGCAAT, the binding signal is 0.0258 % of ANNNNAAN 8-mers.
Still for that read-out and setting: next, ACATAAAC: 0.0652 % of ANNNNAAN 8-mers; ACCAAAAT: 0.055 % of ANNNNAAN 8-mers; AGTTGAAG: 0.0398 % of ANNNNAAN 8-mers.
For AGCGGAAA, the binding signal was 0.0324 % of ANNNNAAN 8-mers.
Still for that read-out and setting: next, AGAGCAAT: 0.0332 % of ANNNNAAN 8-mers.
Consider ATATTAAT, for which the binding signal was 0.142 % of ANNNNAAN 8-mers.
As for AAGTCAAT, the binding signal is 0.0535 % of ANNNNAAN 8-mers.
Still for that read-out and setting: next, ATGCCAAG: 0.025 % of ANNNNAAN 8-mers.
AGCAAAAC: the binding signal is 0.0792 % of ANNNNAAN 8-mers.
Still for that read-out and setting: next, ATATAAAA: 0.101 % of ANNNNAAN 8-mers.
Still for that read-out and setting: next, ACTATAAC: 0.023 % of ANNNNAAN 8-mers; ATGTAAAG: 0.489 % of ANNNNAAN 8-mers; ATGCAAAA: 3.15 % of ANNNNAAN 8-mers.
Still for that read-out and setting: next, AGGAGAAC: 0.0261 % of ANNNNAAN 8-mers; AGCTAAAC: 0.0265 % of ANNNNAAN 8-mers.
With ACGACAAG, the binding signal is 0.0215 % of ANNNNAAN 8-mers.
Still for that read-out and setting: next, AGGGTAAA: 0.0679 % of ANNNNAAN 8-mers; AATCTAAT: 0.0972 % of ANNNNAAN 8-mers.
Turning to ATAGGAAG, the binding signal is 0.0585 % of ANNNNAAN 8-mers.
Turning to ACTTGAAG, the binding signal is 0.0273 % of ANNNNAAN 8-mers.
As to ACCAGAAT, the binding signal is 0.0293 % of ANNNNAAN 8-mers.
Same read-out and setting: next, AGAGCAAG: 0.0191 % of ANNNNAAN 8-mers; ATTCAAAT: 1.57 % of ANNNNAAN 8-mers; ACCACAAT: 0.0199 % of ANNNNAAN 8-mers.
On the same count and under the same terms, next, AGTGTAAA: 0.0687 % of ANNNNAAN 8-mers; AGCTCAAG: 0.0187 % of ANNNNAAN 8-mers.
As for ACGCGAAT, the binding signal was 0.0336 % of ANNNNAAN 8-mers.
For the sequence ATGCGAAA, the binding signal was 0.0648 % of ANNNNAAN 8-mers.
For the sequence AGAAAAAT, the binding signal was 0.0921 % of ANNNNAAN 8-mers.
Same read-out and setting: next, ATATTAAA: 0.131 % of ANNNNAAN 8-mers.

The target of the next assay is T2, POU2 (OCT2 POU domain);BOB1 (OBF1, OCA-B) (human;human, UniProt P09086;Q16633 175-386;1-256, |).
T2 sequence 1: T1 sequence
T2 sequence 2: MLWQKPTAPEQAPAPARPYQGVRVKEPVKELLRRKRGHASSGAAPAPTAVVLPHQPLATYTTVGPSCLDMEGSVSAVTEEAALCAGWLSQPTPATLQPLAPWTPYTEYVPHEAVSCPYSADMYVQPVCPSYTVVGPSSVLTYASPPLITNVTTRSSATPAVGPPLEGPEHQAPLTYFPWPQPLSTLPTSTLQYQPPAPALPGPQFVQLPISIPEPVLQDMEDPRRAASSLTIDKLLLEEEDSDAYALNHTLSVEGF
The assay is described as above. The note with it: protein: recombinant;recombinant; copies: 1;1; dsDNA, one strand shown. In short, it runs like this:
as §1
For the sequence ACTAGAAG, the binding signal is 0.0231 % of ANNNNAAN 8-mers.
AATTGAAC: the binding signal is 0.052 % of ANNNNAAN 8-mers.
As to AAAACAAG, the binding signal was 0.0751 % of ANNNNAAN 8-mers.
On the same count and under the same terms, next, AAACAAAC: 0.0512 % of ANNNNAAN 8-mers; ATCACAAC: 0.0165 % of ANNNNAAN 8-mers.
For the sequence AACAAAAT, the binding signal was 0.0982 % of ANNNNAAN 8-mers.
For ACAAGAAT, the binding signal was 0.0512 % of ANNNNAAN 8-mers.
Same read-out and setting: next, AGAGAAAA: 0.0504 % of ANNNNAAN 8-mers.
Same read-out and setting: next, AGCGCAAT: 0.0297 % of ANNNNAAN 8-mers; ACATAAAC: 0.0751 % of ANNNNAAN 8-mers.
Take ACCAAAAT: the binding signal was 0.0537 % of ANNNNAAN 8-mers.
In the case of AGTTGAAG, the binding signal is 0.0338 % of ANNNNAAN 8-mers.
On the same count and under the same terms, next, AGCGGAAA: 0.033 % of ANNNNAAN 8-mers; AGAGCAAT: 0.0363 % of ANNNNAAN 8-mers; ATATTAAT: 0.177 % of ANNNNAAN 8-mers.
For AAGTCAAT, the binding signal is 0.0677 % of ANNNNAAN 8-mers.
Same read-out and setting: next, ATGCCAAG: 0.0248 % of ANNNNAAN 8-mers; AGCAAAAC: 0.0446 % of ANNNNAAN 8-mers; ATATAAAA: 0.0702 % of ANNNNAAN 8-mers.
On the same count and under the same terms, next, ACTATAAC: 0.0239 % of ANNNNAAN 8-mers; ATGTAAAG: 0.477 % of ANNNNAAN 8-mers; ATGCAAAA: 3.29 % of ANNNNAAN 8-mers.
Turning to AGGAGAAC, the binding signal is 0.0149 % of ANNNNAAN 8-mers.
Same read-out and setting: next, AGCTAAAC: 0.0256 % of ANNNNAAN 8-mers; ACGACAAG: 0.0231 % of ANNNNAAN 8-mers.
Still for that read-out and setting: next, AGGGTAAA: 0.0966 % of ANNNNAAN 8-mers; AATCTAAT: 0.0949 % of ANNNNAAN 8-mers; ATAGGAAG: 0.0561 % of ANNNNAAN 8-mers.
On to ACTTGAAG, for which the binding signal is 0.0239 % of ANNNNAAN 8-mers.
Still for that read-out and setting: next, ACCAGAAT: 0.0363 % of ANNNNAAN 8-mers; AGAGCAAG: 0.0132 % of ANNNNAAN 8-mers.
Take ATTCAAAT: the binding signal is 1.95 % of ANNNNAAN 8-mers.
Still for that read-out and setting: next, ACCACAAT: 0.0215 % of ANNNNAAN 8-mers.
On to AGTGTAAA, for which the binding signal was 0.052 % of ANNNNAAN 8-mers.
Still for that read-out and setting: next, AGCTCAAG: 0.0206 % of ANNNNAAN 8-mers; ACGCGAAT: 0.0371 % of ANNNNAAN 8-mers; ATGCGAAA: 0.0743 % of ANNNNAAN 8-mers.
On to AGAAAAAT, for which the binding signal was 0.09 % of ANNNNAAN 8-mers.
Turning to ATATTAAA, the binding signal is 0.14 % of ANNNNAAN 8-mers.
